Values joined by “and” are separate entries in the source; they are usually repeats but may differ in a detail not shown here. Equal values may be shown once. Results filed as inconclusive are left out. Where a call stands in place of a potency, no number is given. Some structures have more than one record in an assay (separate samples or runs), and their calls can disagree. Active and inactive are the calls of the source. Unless noted, calls follow the shape of the dose curve; as a rule, active = well fitted curve in the direction sought with a large enough effect; inconclusive = small, poorly fitted or top-dose-only effect, or another doubt; inactive = no such curve, though single readings can be large; an effect the other way counts as inactive or inconclusive.
Key:
[1] = Primary qHTS for small molecule stabilizers of the endoplasmic reticulum resident proteome: Secreted ER Calcium Modulated Protein (SERCaMP) assay (AID 1508630); details: SH-SY5Y GLuc-SERCaMP (Gaussia luciferase released on ER calcium loss) secretion, thapsigargin, luminescence; series mostly up to 38.4 µM
Method in brief: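 The SH-SY5Y reporter protocol was run at 3 concentrations up to 38.3 uM (primary) or 11 concentrations (follow-up): 16 h compound, 100 nM thapsigargin for 4 h, then extracellular luciferase luminescence.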

[2] = A High-Content qHTS Against Drug Library for the Identification of Small Molecules that Inhibit DYT1 Early Onset Primary Dystonia-Associated Cell Pathology (AID 1645839; calls by dose curve); details: HEK293 Flp-In EGFP-delE TorsinA, punctate imaging, 48 h; series mostly up to 46.1 µM
Method in brief: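 Cells were seeded and left for 24 h, then dosed with compound alongside tetracycline induction of mutant EGFP-TorsinA. They were incubated for 48 h, fixed in 4% paraformaldehyde, permeabilized and imaged for mislocalization (%pathology) and cell count.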

[3] = molecular target: Cytochrome P450 2D6 (Homo sapiens) (UniProt P10635); assay: Cytochrome P450 family 2 subfamily D member 6 (CYP2D6) small molecule antagonists: luciferase biochemical (cell-free) qHTS assay (AID 1645840; active = well fitted curve in the direction sought with a large enough effect in the repeat runs; an effect the other way counts as inactive or inconclusive; also: nearly all actives have a fitted effect of over 55% in size; also: potency is read from the fitted curve at half-maximal effect); details: P450-Glo CYP2D6 enzyme, luciferin luminescence, 1 h; series mostly up to 57.4 µM
Sequence of Cytochrome P450 2D6 (Homo sapiens) (P10635 whole entry, looked up): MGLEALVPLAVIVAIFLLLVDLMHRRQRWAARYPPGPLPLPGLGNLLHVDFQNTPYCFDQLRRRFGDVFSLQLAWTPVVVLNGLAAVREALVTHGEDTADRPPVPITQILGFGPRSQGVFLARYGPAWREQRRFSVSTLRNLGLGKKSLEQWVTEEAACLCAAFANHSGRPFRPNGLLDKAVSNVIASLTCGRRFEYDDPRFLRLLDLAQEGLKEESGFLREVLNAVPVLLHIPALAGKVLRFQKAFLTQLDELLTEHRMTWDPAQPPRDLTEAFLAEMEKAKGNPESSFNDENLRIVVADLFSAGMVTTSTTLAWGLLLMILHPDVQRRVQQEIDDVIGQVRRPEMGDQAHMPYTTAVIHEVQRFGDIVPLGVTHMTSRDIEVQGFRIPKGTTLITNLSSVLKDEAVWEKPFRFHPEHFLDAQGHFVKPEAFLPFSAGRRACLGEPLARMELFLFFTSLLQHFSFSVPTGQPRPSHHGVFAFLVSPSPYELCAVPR
Method in brief: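 P450-Glo CYP2D6 system: proluciferin substrate converted by enzyme to luciferin, read by luminescence proportional to activity. Enzyme-substrate mix with compound 10 min at room temperature, then NADPH regeneration 1 h before detection reagent.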

Papain (Carica papaya) = Papain (Carica papaya) (UniProt P00784); assay: Primary qHTS assay for inhibitors of the protease papain (AID 1645873); details: papain Z-FR-AMC cleavage, AMC fluorescence; series mostly up to 49.8 µM;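 also: papain turnover of Z-FR-AMC read as the AMC fluorescence gain over 10 min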
Sequence of Papain (Carica papaya) (P00784 whole entry, looked up): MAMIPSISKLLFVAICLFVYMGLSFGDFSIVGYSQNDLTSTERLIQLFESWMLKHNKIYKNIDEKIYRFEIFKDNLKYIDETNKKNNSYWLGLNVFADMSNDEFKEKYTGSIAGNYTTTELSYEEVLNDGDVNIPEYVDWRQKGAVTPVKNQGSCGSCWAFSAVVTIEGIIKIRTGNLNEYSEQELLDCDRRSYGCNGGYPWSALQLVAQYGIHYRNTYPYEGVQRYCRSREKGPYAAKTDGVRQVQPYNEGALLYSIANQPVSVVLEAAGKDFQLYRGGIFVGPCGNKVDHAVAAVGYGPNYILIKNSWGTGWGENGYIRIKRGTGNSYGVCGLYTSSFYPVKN

[4] = molecular target: Cytochrome P450 2C9 (Homo sapiens) (UniProt P11712); assay: Cytochrome P450 family 2 subfamily C member 9 (CYP2C9) small molecule antagonists: luciferase biochemical (cell-free) qHTS assay (AID 1645842; active = well fitted curve in the direction sought with a large enough effect in the repeat runs; an effect the other way counts as inactive or inconclusive; also: nearly all actives have a fitted effect of over 55% in size; also: potency is read from the fitted curve at half-maximal effect); details: P450-Glo CYP2C9 enzyme assay, luciferin luminescence; series mostly up to 57.4 µM
Sequence of Cytochrome P450 2C9 (Homo sapiens) (P11712 whole entry, looked up): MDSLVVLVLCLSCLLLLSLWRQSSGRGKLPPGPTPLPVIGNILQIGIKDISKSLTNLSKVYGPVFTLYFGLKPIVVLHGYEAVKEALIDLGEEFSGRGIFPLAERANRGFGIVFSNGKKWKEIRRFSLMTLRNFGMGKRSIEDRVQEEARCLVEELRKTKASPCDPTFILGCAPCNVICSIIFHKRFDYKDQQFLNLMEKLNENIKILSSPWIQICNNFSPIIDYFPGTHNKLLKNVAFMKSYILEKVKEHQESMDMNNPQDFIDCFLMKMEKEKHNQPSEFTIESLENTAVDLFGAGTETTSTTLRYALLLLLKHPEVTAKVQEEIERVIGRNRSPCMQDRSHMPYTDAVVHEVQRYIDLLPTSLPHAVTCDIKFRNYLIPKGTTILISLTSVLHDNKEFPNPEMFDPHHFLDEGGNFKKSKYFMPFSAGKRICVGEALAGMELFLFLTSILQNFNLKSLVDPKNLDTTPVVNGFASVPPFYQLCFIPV
Method in brief: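 P450-Glo CYP2C9 system: proluciferin substrate with enzyme in mix containing 0.4% BSA, 10 min at room temperature, then NADPH regeneration solution added and incubated 1 h at 37C. Detection reagent stopped reaction; luminescence read after 20 min as RLU.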

[5] = molecular target: Cytochrome P450 3A4 (Homo sapiens) (UniProt P08684); assay: Cytochrome P450 family 3 subfamily A member 4 (CYP3A4) small molecule antagonists: luciferase qHTS assay (AID 1645841; active = well fitted curve in the direction sought with a large enough effect in the repeat runs; an effect the other way counts as inactive or inconclusive; also: nearly all actives have a fitted effect of over 45% in size); details: P450-Glo CYP3A4 enzyme assay, luciferin luminescence; series mostly up to 57.4 µM
Sequence of Cytochrome P450 3A4 (Homo sapiens) (P08684 whole entry, looked up): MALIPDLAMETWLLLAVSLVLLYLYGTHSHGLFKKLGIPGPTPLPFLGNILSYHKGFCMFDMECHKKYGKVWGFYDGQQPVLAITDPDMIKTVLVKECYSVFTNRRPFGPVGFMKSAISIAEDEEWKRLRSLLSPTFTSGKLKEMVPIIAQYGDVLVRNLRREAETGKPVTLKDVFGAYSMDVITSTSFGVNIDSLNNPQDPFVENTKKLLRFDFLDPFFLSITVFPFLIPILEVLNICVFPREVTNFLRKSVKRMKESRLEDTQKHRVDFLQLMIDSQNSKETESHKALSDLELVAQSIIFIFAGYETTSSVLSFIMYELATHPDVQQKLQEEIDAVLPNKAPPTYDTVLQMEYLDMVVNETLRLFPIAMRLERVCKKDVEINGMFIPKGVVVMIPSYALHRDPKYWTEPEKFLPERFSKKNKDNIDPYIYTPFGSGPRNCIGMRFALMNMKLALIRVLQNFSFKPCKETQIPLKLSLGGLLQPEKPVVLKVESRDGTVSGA
Method in brief: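 P450-Glo CYP3A4 enzyme with proluciferin substrate preincubated 10 min with compound at room temperature, then NADPH regeneration 1 h. Luciferin detection reagent added for 20 min; luminescence recorded. Ketoconazole positive control.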

[6] = molecular target: N-terminal Xaa-Pro-Lys N-methyltransferase 1 (Homo sapiens) (UniProt Q9BV86); assay: Confirmatory qHTS for Inhibitors of N-terminal methyltransferase 1 (NTMT1): MTaseGlo Assay (AID 1645874); details: NTMT1 enzyme, MTase-Glo SAH luminescence; series mostly up to 51.5 µM;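 also: luminescence from SAH made as NTMT1 methylates SPKRIA peptide using SAM; nearly all actives have a fitted effect of over 65% in size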
Sequence of N-terminal Xaa-Pro-Lys N-methyltransferase 1 (Homo sapiens) (Q9BV86 whole entry, looked up): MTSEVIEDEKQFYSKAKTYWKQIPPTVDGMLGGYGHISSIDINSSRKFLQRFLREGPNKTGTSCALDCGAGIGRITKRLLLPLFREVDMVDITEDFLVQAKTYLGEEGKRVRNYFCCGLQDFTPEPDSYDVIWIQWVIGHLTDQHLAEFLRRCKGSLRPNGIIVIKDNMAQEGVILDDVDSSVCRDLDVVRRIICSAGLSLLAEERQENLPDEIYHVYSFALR
Method in brief: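 SPKRIA peptide at 1 uM was methylated by 125 nM NTMT1 using 100 uM SAM over 30 min at room temperature, following a 15 min compound preincubation. Product SAH was detected luminescently.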

With NNc1nncc2ccccc12 the Potency [1] was “inactive”, the Potency [2] was “inactive” and the Potency [3] was “inactive”. The Potency (Papain (Carica papaya)) was “inactive”.
For COc1cc(OC)c(C(=O)CCCN2CCCC2)c(OC)c1, the Potency [1] was “inactive”, the Potency [2] was “inactive” and the Potency [3] was 11 µM (active). The Potency [4] was “inactive”.
With CCN(CC)CCOc1ccc(Cc2ccccc2)cc1 the Potency [1] was “inactive” and the Potency [3] was 6.17 µM (active).
For Cc1cccc(CN2CCN(C(c3ccccc3)c3ccc(Cl)cc3)CC2)c1 (stereo unspecified), the Potency [1] was “inactive” and the Potency [3] was 2.45 µM (active).
For O=C(NOCC1CC1)c1ccc(F)c(F)c1Nc1ccc(I)cc1Cl, the Potency [1] was “inactive” and the Potency [3] was “inactive”.
In the case of C=C(c1ccc(C(=O)O)cc1)c1cc2c(cc1C)C(C)(C)CCC2(C)C, the Potency [1] is reported as “inactive” and the Potency [3] is reported as “inactive”.
With Cc1cc(=O)c2c(O)c3c(O)cc(=O)c4c3c3c(cc(O)c1c23)C(C)(C)C=4O the Potency [1] was “inactive”, the Potency [3] was “inactive” and the outcome [5] was “inactive”. For the same compound, the Potency [4] was “inactive”.
With Cc1ccc(C(=O)c2cc(O)c(O)c([N+](=O)[O-])c2)cc1 the Potency [1] was “inactive”, the Potency [3] was “inactive” and the Potency [4] was 5.49 µM (active).
For Cc1cc2c(s1)Nc1ccccc1N=C2N1CCN(C)CC1, the Potency [1] was “inactive” and the Potency [3] was “inactive”.
In the case of COCCCOc1ccnc(CS(=O)c2nc3ccccc3[nH]2)c1C (stereo unspecified), the Potency [1] is reported as “inactive”, the Potency [2] is reported as “inactive” and the Potency [3] is reported as “inactive”. For the same compound, the Potency [4] was “inactive and 15.1 µM (active)”.
For c1cnc2cc3c(cc2n1)C1CNCC3C1, the Potency [1] was “inactive”, the Potency [2] was “inactive” and the Potency [3] was “inactive”. For the same compound, the Potency (Papain (Carica papaya)) was “inactive”.
In the case of O=C(NC(Cc1cc(=O)[nH]c2ccccc12)C(=O)O)c1ccc(Cl)cc1 (stereo unspecified), the Potency [1] is reported as “inactive”, the Potency [2] is reported as “inactive” and the Potency [3] is reported as “inactive”. For the same compound, the Potency [4] was “inactive”.
With CNC[C@H](O)c1ccc(O)c(O)c1 the Potency [1] was “inactive”, the Potency [2] was “inactive” and the Potency [4] was “inactive”. For the same compound, the Potency (Papain (Carica papaya)) was “inactive”.
With Cc1nc(-c2ccc(OCC(C)C)c(C#N)c2)sc1C(=O)O the Potency [1] was “inactive” and the Potency [3] was “inactive”.
With COC1=C(OC)C(=O)C(CCCCCCCCCCO)=C(C)C1=O the Potency [1] was “inactive” and the Potency [3] was 3.89 µM (active).
For CC(=O)Nc1ccc(O)cc1, the Potency [1] was “inactive”, the Potency [2] was “inactive” and the Potency [3] was “inactive”. The Potency [4] was “inactive”.
For O=c1oc2cc(O)ccc2s1, the Potency [1] was “inactive”, the Potency [3] was “inactive” and the Potency [4] was “inactive”.
In the case of c1ccc2[nH]c(-c3cscn3)nc2c1, the Potency [1] is reported as “inactive”, the Potency [2] is reported as “inactive” and the Potency [4] is reported as “inactive”.
For Nc1ccn([C@@H]2O[C@H](CO)[C@@H](O)C2O)c(=O)n1 (stereo partly specified), the Potency [1] was “inactive” and the Potency [3] was “inactive”.
For S=c1nc[nH]c2nc[nH]c12, the Potency [1] was “inactive”, the Potency [2] was “inactive” and the Potency [3] was “inactive”. The Potency [6] was “inactive”.
With CC1Cc2ccccc2N1NC(=O)c1ccc(Cl)c(S(N)(=O)=O)c1 (stereo unspecified) the Potency [1] was “inactive” and the Potency [3] was “inactive”.
For COc1ccc(C2(C#N)CCC(C(=O)O)CC2)cc1OC1CCCC1 (stereo unspecified), the Potency [1] was “inactive” and the Potency [3] was “inactive”.
For CC[C@]1(O)C[C@H]2CN(CCc3c([nH]c4ccccc34)[C@@](C(=O)OC)(c3cc4c(cc3OC)N(C=O)[C@H]3[C@@](O)(C(=O)OC)[C@H](OC(C)=O)[C@]5(CC)C=CCN6CC[C@]43[C@@H]65)C2)C1, the Potency [1] was “inactive”, the Potency [2] was “inactive” and the Potency [4] was “inactive”.
In the case of CC1(C)C(=O)N(CCN2CCC(C(=O)c3ccc(F)cc3)CC2)c2ccccc21, the Potency (Papain (Carica papaya)) is reported as “inactive”.
For CC1=C(C)C(=O)C(C(CCCCCC(=O)O)c2ccccc2)=C(C)C1=O (stereo unspecified), the Potency [1] was “inactive”, the Potency [3] was 11 µM (active) and the Potency [4] was 17.4 µM (active).
In the case of Cc1nc(Nc2ncc(C(=O)Nc3c(C)cccc3Cl)s2)cc(N2CCN(CCO)CC2)n1, the Potency [1] is reported as “inactive”, the Potency [3] is reported as “inactive” and the Potency [4] is reported as “inactive”.
With CC(=O)N1CCN(c2ccc(OC[C@H]3CO[C@](Cn4ccnc4)(c4ccc(Cl)cc4Cl)O3)cc2)CC1 the Potency [1] was “inactive” and the Potency (Papain (Carica papaya)) was “inactive”.
In the case of CCOC(=O)C1=C(O)C(=O)N(Cc2ccccc2)C1, the Potency [1] is reported as “inactive” and the Potency (Papain (Carica papaya)) is reported as “inactive”.
In the case of CN(C)CCCC1(c2ccc(F)cc2)OCc2cc(C#N)ccc21 (stereo unspecified), the Potency [1] is reported as “inactive” and the Potency (Papain (Carica papaya)) is reported as “inactive”.

Reference: PubChem BioAssay (NCATS)
